# Tested on: HCI01 (cells of a triple-negative basal-like breast cancer xenograft)
# Assay: cell viability of combination (% of vehicle); higher = less cytotoxic
# Conditions: 1 µM; 72 h; partner dose: 10 nM
# Procedure: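 PDX cells were treated for 72 h with each drug at 1 µM plus afatinib (10 nM; 1 µM for WHIM30). Luciferase viability is expressed as percent of vehicle.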
row,Compound,cell viability of combination
1,CCCCc1oc2ccc(NS(C)(=O)=O)cc2c1C(=O)c1ccc(OCCCN(CCCC)CCCC)cc1 [Dronedarone] + CN(C)C/C=C/C(=O)Nc1cc2c(Nc3ccc(F)c(Cl)c3)ncnc2cc1O[C@H]1CCOC1 [Afatinib],48.1
2,COc1ccc2c(O[C@H]3CC4C(=O)N(C)CCCC/C=C\[C@H]5C[C@@]5(C(=O)NS(=O)(=O)C5CC5)NC(=O)[C@@H]4C3)cc(-c3nc(C(C)C)cs3)nc2c1C (some centres undefined) [Simeprevir] + CN(C)C/C=C/C(=O)Nc1cc2c(Nc3ccc(F)c(Cl)c3)ncnc2cc1O[C@H]1CCOC1 [Afatinib],53.9
3,Clc1ccc(C(Cn2ccnc2)OCc2ccc(Sc3ccccc3)cc2)c(Cl)c1.O=[N+]([O-])O (centres undefined) [Fenticonazole Nitrate] + CN(C)C/C=C/C(=O)Nc1cc2c(Nc3ccc(F)c(Cl)c3)ncnc2cc1O[C@H]1CCOC1 [Afatinib],49.2
4,C#Cc1cccc(Nc2ncnc3cc(OCCOC)c(OCCOC)cc23)c1 [Erlotinib] + CN(C)C/C=C/C(=O)Nc1cc2c(Nc3ccc(F)c(Cl)c3)ncnc2cc1O[C@H]1CCOC1 [Afatinib],41.1
5,CO[C@H]1/C=C/O[C@@]2(C)Oc3c(C)c(O)c4c(O)c(c(/C=N/N5CCN(C6CCCC6)CC5)c(O)c4c3C2=O)NC(=O)/C(C)=C\C=C\[C@H](C)[C@H](O)[C@@H](C)[C@@H](O)[C@@H](C)[C@H](OC(C)=O)[C@@H]1C [Rifapentine] + CN(C)C/C=C/C(=O)Nc1cc2c(Nc3ccc(F)c(Cl)c3)ncnc2cc1O[C@H]1CCOC1 [Afatinib],56.2
6,COc1ccc(CN2CCN(C(c3ccc(F)cc3)c3ccc(F)cc3)CC2)c(OC)c1OC.Cl.Cl [Lomerizine HCl] + CN(C)C/C=C/C(=O)Nc1cc2c(Nc3ccc(F)c(Cl)c3)ncnc2cc1O[C@H]1CCOC1 [Afatinib],57.7
7,COC(=O)c1ccc2c(c1)NC(=O)C2=C(Nc1ccc(N(C)C(=O)CN2CCN(C)CC2)cc1)c1ccccc1 [Nintedanib (BIBF 1120)] + CN(C)C/C=C/C(=O)Nc1cc2c(Nc3ccc(F)c(Cl)c3)ncnc2cc1O[C@H]1CCOC1 [Afatinib],45
8,COc1cc(Nc2ncc(F)c(Nc3ccc4c(n3)N(COP(=O)(O)O)C(=O)C(C)(C)O4)n2)cc(OC)c1OC [Fostamatinib (R788)] + CN(C)C/C=C/C(=O)Nc1cc2c(Nc3ccc(F)c(Cl)c3)ncnc2cc1O[C@H]1CCOC1 [Afatinib],64.2
9,CCCCCCCCc1ccc(CCC(N)(CO)CO)cc1.Cl [Fingolimod (FTY720)] + CN(C)C/C=C/C(=O)Nc1cc2c(Nc3ccc(F)c(Cl)c3)ncnc2cc1O[C@H]1CCOC1 [Afatinib],53.7
10,COc1cc2c(Oc3ccc4[nH]c(C)cc4c3F)ncnc2cc1OCCCN1CCCC1 [Cediranib (AZD217)] + CN(C)C/C=C/C(=O)Nc1cc2c(Nc3ccc(F)c(Cl)c3)ncnc2cc1O[C@H]1CCOC1 [Afatinib],47.5
11,CC[C@@]1(O)C(=O)OCc2c1cc1n(c2=O)Cc2cc3c(CN(C)C)c(O)ccc3nc2-1.Cl [Topotecan HCl] + CN(C)C/C=C/C(=O)Nc1cc2c(Nc3ccc(F)c(Cl)c3)ncnc2cc1O[C@H]1CCOC1 [Afatinib],41.4
12,Cc1nc(NC(=O)N2CCCC2C(N)=O)sc1-c1ccnc(C(C)(C)C(F)(F)F)c1 (centres undefined) + CN(C)C/C=C/C(=O)Nc1cc2c(Nc3ccc(F)c(Cl)c3)ncnc2cc1O[C@H]1CCOC1 [Afatinib],46.9
13,CC(C)C[C@H](NC(=O)[C@H](Cc1ccccc1)NC(=O)c1cnccn1)B(O)O [Bortezomib] + CN(C)C/C=C/C(=O)Nc1cc2c(Nc3ccc(F)c(Cl)c3)ncnc2cc1O[C@H]1CCOC1 [Afatinib],22.5
14,CNC1CCC(c2ccc(Cl)c(Cl)c2)c2ccccc21.Cl (centres undefined) [Sertraline HCl] + CN(C)C/C=C/C(=O)Nc1cc2c(Nc3ccc(F)c(Cl)c3)ncnc2cc1O[C@H]1CCOC1 [Afatinib],53.4
